Screening data from PubChem BioAssay.
Pf Dd2 inh: qHTS Primary assay for Inhibitors of Plasmodium falciparum Dd2 growth in vitro. P. falciparum Dd2 growth, SYBR Green, 72 h. actives 4.3% (n = 120,000). Potency, µM (titrated, usually from 28.9 µM), for the others: at the highest dose activity, negative = inhibition, usual class: inhibitors; active means well fitted inhibition curve with a large enough effect;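 further: plate controls were DMSO vehicle for no effect and reference drug for full effect; nearly all actives have a fitted effect of over 65% in size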
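Readout: SYBR Green fluorescence, 485 nm excitation, 535 nm emission, after ~16 h lysis at 37C. Before that, Dd2-infected red cells (2.5% hematocrit) grew 72 h with compound, 29 uM top final concentration.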
* = called active by the depositor; i = inactive; ! = a repeat was not active; [ ] = another dose, or the depositor's remark. Many of the other results were omitted from the sample, so hits are more common in it than they were. Potency means the concentration at half of the fitted maximal effect.

SMILES	Pf Dd2 inh
O=C1NCCCCCCN(C(=O)c2ccco2)[C@H]2CCCC[C@@H]12	-1%
CNC(=O)[C@@H](c1ccccc1OC)N1CCC[C@H]1C(=O)N(C)CCN(C)C	5%[44.1 µM]
O=C(CCC1CCCC1)N1CCC2(CC1)CC(N(Cc1ccccc1)C1CC1)CCO2 (stereo not drawn)	13µM*
COc1ccc(OC)c(NC(=O)CC2CCCCN(C)C2=O)c1 (stereo not drawn)	-1%
Cc1cc(C)cc(Nc2nc(C)cc(=O)n2CC(=O)NC(C)CCc2ccccc2)c1 (stereo not drawn)	i
CNC(=O)CCn1ncc2cc(OCc3ccccc3-c3c(Cl)cccc3OC)ccc21	4µM*
COCCn1cc2c3c(cccc31)CN(C(=O)c1cccc(Cl)c1)CC2	-1%
O=C(c1cncc(Br)c1)N1CCC(n2c(=O)[nH]c3ccccc32)CC1	i
COc1ccccc1C(=O)Nc1ccc2ncnc(N3CCCCC3)c2c1	i
COc1ccc(/C=C/C(=O)Nc2nc3n(n2)C(c2ccccc2)C=C(c2ccccc2)N3)cc1 (stereo not drawn)	7.9µM*
CC(C)CNC(=O)C1CCc2ncc(-c3ccsc3)n2C1 (stereo not drawn)	i
CC(C)(C)NC(=O)N1CCC2(CC1)C(=O)N(CC(=O)NCC1CCCO1)CN2c1ccccc1 (stereo not drawn)	i
CCOC(=O)Cc1cc(C(=O)Nc2ccc(Br)cc2)sc1-c1ccc(C)cc1	7.1µM*
O=C(Nc1ccc(Cl)cc1)c1ccc(-n2cnnc2)cc1	-6%
COc1ccc(N(CC(=O)NCc2ccc(F)cc2)S(=O)(=O)c2c(C)n[nH]c2C)cc1	13%
COc1ccc(C(=O)N2CCC3(C2)C(=O)N(CCc2ccccc2)c2ccccc23)cc1 (stereo not drawn)	8.9µM*!
Cc1nccn1CCN(C)C(C(=O)O)c1ccc(C(C)(C)C)cc1 (stereo not drawn)	-7%
CC(C)Cn1nc2n(c1=O)CCN(S(=O)(=O)c1cccs1)CC2	-7%
CCCCN1C(=O)C(O)(CC(=O)c2ccc(C(C)(C)C)cc2)c2ccccc21 (stereo not drawn)	1.3µM*
Cc1ccncc1C(=O)N1CCC2(CC1)c1[nH]c3ccccc3c1CCN2C	i
CC(=O)Oc1c(-c2ccc(NC(=O)c3ccco3)cc2)c(C2CC2)nn1-c1cccc(C)c1	-18%
COc1ccc(-c2cnc3[nH]cc(CC(N)=O)c3c2)cc1OC	0.63µM*
CCn1cc(C(=O)NCc2ccccc2Cl)c(=O)c2cc(S(=O)(=O)N3CCCCC3)ccc21	1%
COc1cc(Cl)c(C)cc1NC(=O)c1ccc2c(Cl)c3c(nc2c1)CCC3	16%
CNC(=O)CN1CCCCC1C(=O)Nc1cccc(-c2cccc(OC)c2)c1 (stereo not drawn)	i
SMILES	Pf Dd2 inh
O=C(c1ccccc1)N1CCC2(CC(c3cccc(C(F)(F)F)c3)=NO2)C1 (stereo not drawn)	-9%
CCN(CC)CC[C@H]1CN(C(=O)c2ccnc(Cl)c2)CC[C@H]1CC(=O)O	4%[44.1 µM]
Cc1ccc(O)c(NC(=O)c2ccc(Br)c(S(=O)(=O)N3CCCCC3)c2)c1	6.3µM*
CCCC(=O)NCC(c1ccc2c(c1)OCO2)N1CCN(c2ccccc2)CC1 (stereo not drawn)	0%
Cc1ccc(-c2nc3ccccn3c2Nc2ccc3c(c2)OCO3)cc1	41%[0.594 µM]
COc1cccc(NC(=O)CC2CCCN(c3cnn(C)c(=O)c3)C2)c1 (stereo not drawn)	-13%
CC(=O)Nc1ccc(CN2CCOC[C@H]2c2ncc(-c3cccc(Cl)c3)[nH]2)cc1	-7%[44.1 µM]
COc1ccc(CCC(=O)N2CC3CC(C2)[C@H]2CCCC(=O)N2C3)cc1 (stereo partly drawn)	0%
CCc1ccc(S(=O)(=O)c2nnn3c2nc(N2CCC(C(N)=O)CC2)c2cc(Cl)ccc23)cc1	i
CCCCCCNC(=O)Cc1csc2nc(C)c(-c3cc(C)n(-c4cccc(C)c4)n3)c(=O)n12	2µM*
COCCNC(=O)[C@H]1C[C@H](Oc2ccccc2)CN1C(=O)NCc1ccc(F)cc1	-6%
O=C(Cn1c(=O)n(-c2cccc(Cl)c2)c(=O)c2sc3ccccc3c21)NC1CCCCC1	27%
COc1ccc(-c2ccccc2NC(=O)C2CCCN(Cc3ccccc3O)C2)cc1 (stereo not drawn)	2.8µM*
Cc1cc(=O)n(CC(=O)Nc2ccc(F)cc2)c(-c2ccccc2)n1	i
N#Cc1ccccc1CN1C(=O)NC(c2cccnc2)(C2CCNCC2)C1=O (stereo not drawn)	-8%
Cc1nncn1C1CCN(S(=O)(=O)c2cc(F)cc(F)c2)CC1	-1%
CN(C)c1cc(N2CCCC(NC(=O)Cc3ccc(F)cc3)C2)ncn1 (stereo not drawn)	38%[5.79 µM]
Cc1ncc2n1C(=O)N(C1CCN(C(=O)c3cccc(Cl)c3)CC1)C2	-7%
COc1ncccc1C(=O)N1CCCC(c2nnc(Cn3ccnc3)n2C)C1 (stereo not drawn)	-18%
COc1ccc(CN2CCC[C@H]2c2nc(-c3ccc(-n4ccnc4)nc3)no2)c(OC)c1OC	10µM*
COc1ccc(-c2cc(N3CCC(NC(=O)c4ccc(F)c(Cl)c4)C3)n[nH]2)cc1 (stereo not drawn)	-2%
CCC(=O)Nc1ccccc1-c1nc2ccccc2n(C(C)C(=O)Nc2ccc(OC)cc2)c1=O (stereo not drawn)	10µM*
CCOc1ccccc1CN1CCCCCCNC(=O)CC1	i
COC[C@H]1C[C@@H](NC(=O)CC(C)(C)C)[C@H](O)[C@@H]1O	19%[44.1 µM]
CN(Cc1cccnc1)C(=O)[C@H]1CN(Cc2ccccc2)C[C@H]1C(=O)O	i
SMILES	Pf Dd2 inh
O=S(=O)(c1cccnc1)N1CCC(N2CC(OCC3CC3)C23CCOCC3)CC1 (stereo not drawn)	i
COc1ccc(-c2nc(C)nc3c2CCN(C(=O)c2ccc4c(c2)OCO4)CC3)cc1	i
CN(C)c1ccc(CN[C@H]2CC(C)(C)[C@@H]3C[C@@](C)(O)CC[C@]23CCC(=O)NCCc2c[nH]c3ccccc23)cc1	-5%
O=C1NC2(CCCN(Cc3cccnc3)C2)Oc2ccccc21 (stereo not drawn)	-15%[44.1 µM]
COc1cccc(CC(=O)N2CCCC3(C2)NC(=O)N(Cc2ccc(Cl)cc2)C3=O)c1 (stereo not drawn)	i
COCC1CN(C)CC12CCN(Cc1ccc(C)o1)CC2 (stereo not drawn)	-5%
CCS(=O)(=O)N1CCC(Nc2cccnc2)C1 (stereo not drawn)	17%[5.79 µM]
CCN(C(=O)CSc1nc2ccccc2[nH]1)c1ccccc1	41%[5.79 µM]
Cc1ccc(CCNC(=O)c2ccc3c(c2)N(Cc2cccc(F)c2)C(=O)c2ccccc2S3)cc1	2%
COc1ccc(/C=C/C(=O)Nc2nc3n(n2)C(c2ccc(F)cc2)C=C(c2ccccc2)N3)cc1 (stereo not drawn)	8.9µM*
Cc1cc(C)cc(S(=O)(=O)c2cn(C)c3cc(N4CCCC4)c(F)cc3c2=O)c1	i
CC(C)S(=O)(=O)N1CCC(OC2CCN(Cc3cccnc3)CC2)CC1	20%
COc1ccc(CN2CCCC(c3nn(-c4ccc(OC)cc4)c(=O)[nH]3)C2)cc1 (stereo not drawn)	i
COc1ccc(-c2noc(CN3CCN(c4cccc(Cl)c4)CC3)n2)cc1	17%
CCN(CC)Cc1cnc2c(C(=O)N3CCCC3c3ccccn3)cnn2c1 (stereo not drawn)	-15%
COC(=O)C1=C(C)N=C2SC=C(CC(=O)NCc3ccc(F)cc3)N2C1c1cccc(OC)c1 (stereo not drawn)	-24%
CCN(CC)c1cc(CCC(=O)N(C)CCc2ccncc2)ccn1	-14%
CCOc1ccc(-c2cn3c(n2)sc2cc(C(=O)NCCc4ccc(OC)c(OC)c4)ccc23)cc1	3.5µM*
